# Screening data: PubChem, National Center for Advancing Translational Sciences (NCATS)
# The list is not random: actives were taken first. Their share in the collection is about 2.9%.
# TSHR agonist – qHTS Assay for Agonists of the Thyroid Stimulating Hormone Receptor; HEK293-CNG-TSHR cells (CNG channel as cAMP sensor), membrane potential dye, cAMP; Potency, µM (doses to about 57.1 µM), usual class: activators; 73,000 compounds, 0.48% hits; AID 926, 2007; active = well fitted activation curve with a large enough effect in the main read-out, with a control signal flat, not every such curve was filed as active; inconclusive = small, poorly fitted or top-dose-only effect, or a change in a side signal; inactive = no such curve, though single readings can be large or run the other way; reference of the percent scale not stated here;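 note: the control signal comes from parental cells without the receptor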
# Target sequence (P16473 whole entry, looked up): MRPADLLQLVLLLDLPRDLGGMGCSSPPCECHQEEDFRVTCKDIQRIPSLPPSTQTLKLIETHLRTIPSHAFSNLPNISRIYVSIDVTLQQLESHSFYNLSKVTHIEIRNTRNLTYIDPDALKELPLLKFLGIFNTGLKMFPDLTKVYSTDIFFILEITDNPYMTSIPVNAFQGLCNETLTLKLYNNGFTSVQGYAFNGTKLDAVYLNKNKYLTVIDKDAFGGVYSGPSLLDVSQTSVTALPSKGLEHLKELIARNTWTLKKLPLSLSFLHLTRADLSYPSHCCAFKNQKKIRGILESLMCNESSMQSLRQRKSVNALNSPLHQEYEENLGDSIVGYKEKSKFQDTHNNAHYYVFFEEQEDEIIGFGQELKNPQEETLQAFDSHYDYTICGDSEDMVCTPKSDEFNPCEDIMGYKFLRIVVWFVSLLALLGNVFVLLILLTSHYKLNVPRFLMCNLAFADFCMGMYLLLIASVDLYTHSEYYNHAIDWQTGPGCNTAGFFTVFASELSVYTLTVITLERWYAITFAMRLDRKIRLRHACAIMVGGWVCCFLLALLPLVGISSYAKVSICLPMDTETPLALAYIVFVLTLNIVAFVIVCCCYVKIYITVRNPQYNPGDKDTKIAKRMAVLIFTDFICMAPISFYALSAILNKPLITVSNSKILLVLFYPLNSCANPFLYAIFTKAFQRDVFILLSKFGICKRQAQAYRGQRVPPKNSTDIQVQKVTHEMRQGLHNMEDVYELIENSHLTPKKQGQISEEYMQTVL
#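 cAMP rise detected as CNG-channel membrane depolarization by fluorescent dye (emission 590 nm), 30 min after compound, following 60 min dye loading containing 100 uM RO 20-1724 at room temperature. Cells: TSHR/CNG HEK 293, with parental CNG HEK 293 as control.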
# HEK293 cAMP cs – qHTS Assay for Agonists of the Thyroid Stimulating Hormone Receptor: Activators of Intracellular cAMP Concentrations in Parental HEK 293; 73,000 compounds, 2.5% hits; parental HEK293 CNG cAMP sensor, membrane potential fluorescence; Potency, µM (titrated, usually from 57.1 µM), actives largely listed as activators; active = well fitted activation curve with a large enough effect; inconclusive = small, poorly fitted or top-dose-only effect; inactive = no such curve, though single readings can be large or run the other way; note: nearly all actives have a fitted effect of over 55% in size
#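 Counterscreen for endogenous-receptor signalling: CNG-channel HEK 293 cells report cAMP rise by membrane depolarization. After 60 min dye equilibration with 100 uM RO 20-1724, compounds incubated 30 min before bottom-read fluorescence at 590 nm.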
# Numbers stand for hits; - = inactive; ? = inconclusive; . = no result given; ! = a repeat was not active; [ ] = remark or other dose.
SMILES,TSHR agonist,HEK293 cAMP cs
Cc1cc(C(=O)COc2cccc(-n3cnnn3)c2)c(C)n1-c1ccccc1,?,25.1µM
CC(=O)c1c(C)n(-c2ccccc2)c2ccc(O)cc12,-,-
COc1cccc(-c2ccc3ncnc(N(C)C)c3c2)c1,?,25µM
O=C(c1ccc(C23CC4CC(CC(C4)C2)C3)o1)N1CCOCC1,12.6µM,-
CN(C)C(=O)c1ccc(-c2nc(Nc3ccccc3)c3ccccc3n2)cc1,20µM,-
Cc1cc(C)c(C)c(S(=O)(=O)NCCC(=O)O)c1C,-,-
Cc1cccc(OCc2nnc(SCC(=O)N(C(C)C)C(C)C)n2Cc2ccco2)c1C,?,7.9µM
Cc1ccc(OC2C(O)COC2/C=C/C#Cc2ccc(C(C)(C)C)cc2)cc1 (stereo unspecified),-[11.4 µM],-[11.4 µM]
CCCCOCCOCCSC#N,-,-
Cc1noc(C)c1-c1nccc(NCc2cccs2)n1,.,-
CN(C)CCn1c(CO)nc2c1c(=O)n(C)c(=O)n2C,-[11.4 µM],-[11.4 µM]
CC1(C)CC[C@]2(C(=O)O)CC[C@]3(C)C(=CC[C@@H]4[C@@]5(C)CC[C@H](O)C(C)(C)[C@@H]5CC[C@@]43C)[C@@H]2C1,-,-
CC(=O)c1c(C)n(-c2ccccc2)c2ccc(OCC(O)CN3CCOCC3)cc12 (stereo unspecified),?,12.6µM
COc1cc(NC(=O)C2COc3ccccc3O2)c(OC)cc1Cl (stereo unspecified),?,16µM
CCOC(=O)CSc1nc2cc(OC)ccc2cc1C#N,-,-
FC(F)(F)c1cc(-c2ccco2)nc(-n2nnc3ccccc32)n1,?,25µM
Cn1c(NCCCO)nc2c(c1=O)C1(CCCCC1)Cc1ccccc1-2,-,-
CCOc1cc(CN2CCSCC2)ccc1O,?,0.0316µM
Cc1ccccc1-n1c(C)nc2ccccc21,25µM,-
C[C@@H](c1ccccc1)N1C(=O)[C@H]2[C@H]3[C@H](O)[C@H](O)C/C(=N/OCc4ccccc4)[C@H]3CC[C@@H]2C1=O,-[11.4 µM],-[11.4 µM]
O=c1oc2ccccc2n1CSc1nc2ccccc2s1,?,25.1µM
CCOC(=O)c1sc(NC(=O)CSc2nnnn2-c2ccccc2)nc1C,-[11.4 µM],-[11.4 µM]
C=C(C)C(=O)OCC(C)O (stereo unspecified),-,-
COC(=O)C(NC(=O)c1ccccc1)=C(C)C,-,-
NC1=N[C@H](c2ccc(Cl)cc2)N(c2ccc(S(N)(=O)=O)cc2)C(N)=N1,-[11.4 µM],-[11.4 µM]
SMILES,TSHR agonist,HEK293 cAMP cs
O=c1c(-c2ccccc2)nc2cncnc2n1-c1ccccc1,-,-
O=C(NCc1ccco1)C(c1ccco1)N(CCc1ccccc1)C(=O)Cn1nnc2ccccc21 (stereo unspecified),?,16µM
COc1ccc(-n2nc(C(=O)N3CCN(Cc4ccc5c(c4)OCO5)CC3)c3ccccc3c2=O)cc1,-[11.4 µM],-
CCOC(=O)CCN1C(=O)[C@@H]2[C@H]3C(=CC[C@H]2C1=O)C(=O)[C@H]1O[C@H]1[C@H]3O,-[11.4 µM],-[11.4 µM]
CC(Oc1ccc(Br)cc1)C(=O)N1CCc2ccccc21 (stereo unspecified),?,25µM
CCOCCCN(C(=O)Cn1nnc2ccccc21)C(C(=O)NCc1ccco1)c1ccncc1 (stereo unspecified),-,-
CN(C)c1ncnc2ccc(-c3cccnc3)cc12,-,-
Nc1nonc1-c1nc2ccccc2n1Cc1ccc(F)cc1Cl,?,16µM
CC(=O)c1c(C(C)=O)c(C)n(Cc2ccc3c(c2)OCO3)c1C,?,12.6µM
Cc1ccc(C(=O)Nc2ccccc2N2CCOCC2)c(C)c1,-,-
S=c1nc(-c2ccccc2)n(CCN2CCOCC2)c2c1CCCC2,-,-
COc1cccc(C2=CC(c3ccc(C)cc3)n3ncnc3N2)c1 (stereo unspecified),?,15.8µM
CCC[C@@H]1C[C@@]1(CCC)C(NP(=O)(c1ccccc1)c1ccccc1)c1ccc(Cl)cc1 (stereo partly specified),?,12.6µM
Oc1ccccc1-c1nnc(-c2ccc(C(F)(F)F)cc2)o1,-,-
C/C(NC(=O)c1ccccc1)=C1/C(=O)CC2C1C2(C)C (stereo unspecified),?,4µM
O=C1c2ccccc2C(=O)N1CCCc1nc(-c2cccnc2)no1,-,-
Cc1nn(C(=O)c2cccnc2)c(C)c1C,?,6.31µM
O=[N+]([O-])c1ccc(C2=Nn3c(nnc3-c3ccc(Cl)cc3)SC2)o1,-[11.4 µM],-[11.4 µM]
COc1ccc(-c2nnc(SCc3nnc(-c4ccc(Cl)cc4)o3)n2-c2ccccc2)cc1,?,16µM
Clc1ccccc1CSc1nnc(-c2ccccn2)n1Cc1ccco1,-,-
CCOC(=O)C1CCN(c2ncnc3c2oc2ccccc23)CC1,?,25µM
FC(F)(F)c1nc(SCc2ccc(Cl)cc2)n[nH]1,-[11.4 µM],-[11.4 µM]
CCc1c2c(nc3ccccc13)OC(C)C2 (stereo unspecified),-,-
Cc1cc2c(=O)n(Cc3ccco3)c(SCC(=O)N3CCCc4ccccc43)nc2s1,?,32µM
COc1ccccc1C(=O)Nc1c2c(nn1-c1cccc(C)c1C)CS(=O)(=O)C2,?,5µM
SMILES,TSHR agonist,HEK293 cAMP cs
CCCOc1ccc(C(=O)C(c2ccccc2)N2CCOCC2)cc1 (stereo unspecified),?,25.1µM
Cc1nc2cccc([N+](=O)[O-])c2n1CCCN(C)C,-[11.4 µM],-[11.4 µM]
CCC12CCCN3CCC4(C(=C(C(=O)OC)C1)Nc1ccccc14)C32 (stereo unspecified),?,25.1µM
COC(=O)COc1cccc(-n2cnnn2)c1,-,-
Cc1cccc(Cl)c1NC[C@H](O)CN1CCN(C)CC1,-[11.4 µM],-[11.4 µM]
CCC(C)(C)C(=O)O[C@@H]1C[C@@H](C)C=C2C=C[C@H](C)[C@H](CC[C@@H]3C[C@@H](O)CC(=O)O3)[C@H]21,.,-
CO[Si](CCCNCCC[Si](OC)(OC)OC)(OC)OC,-,-
Cc1sc2ncnc(SCC#N)c2c1C,-,-
O=C(c1ccc(COc2c(F)c(F)c(F)c(F)c2F)o1)N1CCOCC1,.,-
Clc1nc2ccccc2nc1Cl,-,-
CC(=O)[C@H]1CC[C@@H]2[C@]1(C)CC=C1[C@]23C=C[C@]2(C[C@H](O)CC[C@@]12C)[C@H](C(=O)O)[C@@H]3C(=O)O,-[11.4 µM],-[11.4 µM]
CCOc1ccc(NC(=O)Cn2nnc(-c3ccccc3NC(=O)CC)n2)cc1,-,-
CCC[C@@H]1C[C@@]1(CCC)C(NC(=O)c1ccccc1)c1cccc(Cl)c1 (stereo partly specified),-,-
Cc1nc2cncnc2n(Cc2ccccc2Cl)c1=O,-,-[0.457 µM]
O=C(CSc1nc2ccccc2s1)c1sc2sc3ccccc3[n+]2c1O,-[11.4 µM],-[11.4 µM]
COc1ccc(OCC(=O)Nc2cccc(OC)c2)cc1,-,-
CC(C)CO/N=C1/[C@H]2O[C@@H]2[C@@H](O)[C@H]2[C@H]1CCn1c(=O)n(C)c(=O)n12,-[11.4 µM],-[11.4 µM]
CCOC(=O)c1cnc(-n2nc(C)cc2C)nc1NCc1ccc2c(c1)OCO2,-,-
CC1=C(C(=O)OCC2CCCO2)C(c2ccncc2)C2=C(CC(C)(C)CC2=O)N1 (stereo unspecified),?,4µM
O=C1c2ccccc2C(=O)N1c1ccc(Cc2ccc(N3C(=O)c4ccccc4C3=O)cc2)cc1,-[11.4 µM],-[11.4 µM]
COc1cccc(-c2cncnc2Nc2ccccc2)c1,.,-
CC(C)(C)NC(=O)C(c1ccc(F)cc1)N(Cc1ccco1)C(=O)c1csnn1 (stereo unspecified),.,-
